From PubChem BioAssay (NCI)
The panel holds about 83,000 compounds, 20% with a hit somewhere; the sample as a whole holds those more often.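 Negative percent growth values reflect cell death: -40 means 40% of the cells present at the start died, and -100 means all died.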 Values without a mark were called inactive. The source made the active and inactive calls. How the source made its calls: active means growth percent below 10; inactive means the rest.

The compounds below were run on A549/ATCC NSCLC (assay: NCI-60 one-dose screen, 48 h (100 = growth as untreated, 0 = no growth, -100 = all killed)). Settings: 10 µM unless noted.
`Cc1cccc(-c2nc(Nc3ccc4ncsc4c3)c3ccccc3n2)n1` showed a growth of 34.5%. For `COc1ccc(-c2cc(-c3ccccc3)nc(N3CCN(CCNc4ccnc5cc(Cl)ccc45)CC3)n2)cc1`, the growth was -16% (active). With `N#Cc1cccc(C2C3=C(COC3=O)N(CCO)c3cc4c(cc32)OCO4)c1` (configuration not stated) the growth was 39.5%. In the case of `CCN1C(=O)N(CC)C2C1NC(=S)N2/N=C/c1ccc(OC)cc1` (configuration not stated), the growth is reported as 41.7%. `Nc1[nH]c(=S)nc2oc(-c3ccccc3)c(-c3ccccc3)c12` was tested, and the growth was 98.1%. For `N=C(N)c1ccc(-c2ccc(-c3cc(Cl)cc(Cl)c3)s2)nc1`, the growth was 0.133% (active). In the case of `c1ccc2c(c1)CCCc1nnc3nc4ccccc4n3c1-2`, the growth is reported as 29.9%. `Nc1[nH]n2cc(-c3ccc(F)cc3)nc2c1N=Nc1ccc(S(N)(=O)=O)cc1` was tested, and the growth was 84.6%. For `CNC(C)[C@H]1CCC2C3CC=C4C(=O)[C@@H](NC(=O)C=C(C)C)CC[C@]4(C)C3CC[C@@]21C` (some centres not stated), the growth was 30.3%. `COc1ccc2c(c1)/C(=N/c1n[nH]c(=S)s1)C(=O)N2` was tested, and the growth was 83.7%. `Cc1ccc(-c2nc(SCc3nc4cc(Cl)c(Cl)cc4[nH]3)[nH]c(=O)c2C#N)cc1` showed a growth of 93.1%. `COc1ccc2c(c1)c(/C(O)=C1\COC(=O)C1=O)cn2Cc1ccc(F)cc1` was tested, and the growth was 101%. `O=C1/C(=C2\SC(=S)N(C3CC3)C2=O)SC(=S)N1C1CC1` gave a growth of 98.1%. Compound `C#CC#CC#CC#CC#CC#CC#CC#CCC1OC[C@H](COC(=O)O[C@@H](C(=O)O[C@H]2C[C@@]3(O)[C@@H](OC(=O)c4ccccc4)[C@@H]4[C@]5(OC(C)=O)CO[C@@H]5C[C@H](O)[C@@]4(C)C(=O)[C@H](OC(C)=O)C(=C2C)C3(C)C)[C@@H](NC(=O)c2ccccc2)c2ccccc2)O1` (some centres not stated) has a growth of 32.3%. `Cc1nnc(-c2ccc3c(c2)nc(/C=C/c2ccccc2)n3C2CCCCC2)o1` was tested, and the growth was 52.5%. With `Nc1nc(N)c2c(n1)NC(c1ccc(Cl)cc1)C1CCc3ccccc3C1=N2` (configuration not stated) the growth was 64%. `Fc1ccc(Cn2cc(CSc3nc4ccccc4o3)nn2)cc1` was tested, and the growth was 103%. In the case of `CC(C)(C)c1cc(Cl)c(O)c(CNCCO)c1`, the growth is reported as 109%. In the case of `Nc1nc2c(c3ncccc13)C(c1cccc(Cl)c1)Cc1ncccc1-2` (configuration not stated), the growth is reported as 18.6%. In the case of `COc1ccc(C(=O)N2c3ccccc3Sc3ccccc32)c(C(F)(F)F)c1`, the growth is reported as 25.3%. Work on `Cc1ccc(C(=O)c2ccc(CC(=O)NN3C(=O)c4ccccc4C3=O)n2C)cc1` yielded a growth of 101%. In the case of `C=C1C(=O)O[C@H]2[C@H]1CC/C(Cn1cc(CCC)nn1)=C\CC[C@@]1(C)O[C@@H]21`, the growth is reported as 68.2%. Work on `O=C(/C=C/c1ccccc1)c1ccc(Nc2nc(Nc3ccc(F)cc3)nc(Nc3ccc(Cl)cc3)n2)cc1` yielded a growth of 112%. Compound `N#Cc1cccc(C2C3=C(COC3=O)N(CCO)c3cc4c(cc32)CCC4)c1` (configuration not stated) has a growth of 12.3%. In the case of `CCN1C(=O)N(CC)C2Nn3c(s/c(=C\c4ccccc4Br)c3=O)=NC21` (configuration not stated), the growth is reported as 12.7%. Work on `Cc1ccc(C=C2C(=O)NC(=O)NC2=O)cc1` yielded a growth of 87.8%. Work on `Cc1cccc(N2CCC(=O)NC2=S)c1` yielded a growth of 99.1%. With `N#C/C(=C\c1ccc(-c2cccc(C(F)(F)F)c2)o1)c1ccccc1` the growth was 94.3%. In the case of `N#C/C(=C\c1ccc([N+](=O)[O-])cc1)n1nnc2cc(F)c(F)cc21`, the growth is reported as 64.5%. Compound `CC/C=C\CCC/C=C1/C(=O)C=C[C@@H]1C/C=C\CCCC(=O)OC` has a growth of 79%. `CN(C)c1ccc(/C=C(\C#N)c2cc3ccccc3[nH]2)cc1` was tested, and the growth was 41.4%. In the case of `O=C(Nc1ccc(Br)cc1)C1=NCCCCN1`, the growth is reported as 90.5%. In the case of `CNC(=O)c1cc(Oc2cccc3nc(NC(=O)Nc4cc(C(F)(F)F)ccc4Cl)ccc23)ccn1`, the growth is reported as 90%. `COc1cccc(CCNc2ncnc3c2ncn3Cc2nnc3c4ccccc4c(Cl)nn23)c1` showed a growth of 77.8%. Compound `CCOC(=O)c1c(C)nc2c(c1N)/C(=C/c1ccc(OC)cc1)C(=O)N2Cc1ccccc1` has a growth of 63.4%. With `O=S(=O)(NCCNc1nccc(-c2c(-c3ccc(F)c(O)c3)nc3sccn23)n1)c1ccc(F)cc1` the growth was 26.9%. `S=C(c1ccc2c(c1)OCO2)N1CCN(c2cccc(Cl)c2)CC1` gave a growth of 35.9%.
